From PubChem BioAssay (NCATS)

assay: qHTS profiling of the MIPE4 collection as inhibitors of Plasmodium falciparum (HB3) proliferation (AID 743347);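 also: plate controls were DMSO vehicle wells for no effect and artemisinin wells for full effect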; conditions: P. falciparum HB3 in erythrocytes, SYBR Green DNA, 72 h; at 28.5 µM (top of the series) unless noted
Description: Plasmodium falciparum is a virulent malarial parasite that kills 1-2 million people worldwide each year. Transmitted by mosquitoes, the sporozoite form of the parasite enters the blood stream to infect hepatocytes, where they become merozoites that infect red blood cells (erythrocytes). Within erythrocytes, merozoites begin a […] cycle of growth and division, after which the parasite is released to infect new red blood cells. Gametocytes, which form within erythrocytes as well, circulate in the bloodstream and are ingested by the mosquito, thereby completing the life cycle. To profile malarial isolates for differential chemical responses and to identify inhibitors of malarial growth, an assay that measures P. falciparum growth and replication within erythrocytes was employed. This assay uses a DNA binding fluorescent dye (SYBR Green) to detect parasite DNA following cell lysis. Because mature erythrocytes lack DNA, only Plasmodium-derived DNA is detected.
The SYBR Green viability assay was adapted from a method described previously (Plouffe et al., 2008). For screening 3 ul culture medium was dispensed into 1536 well black clear bottom plates (Aurora Biotechnologies) using a Multidrop Combi (Thermo Fisher Scientific Inc.), 23 nL compounds in DMSO were added by a pin tool (Kalypsys), and 5 ul of erythrocytes infected with P. falciparum (0.3% parasitemia, 2.5% hematocrit final concentration) were added. The plates were incubated at 37 C in a humidified incubator in 5% CO2 for 72 h, and 2 ul lysis buffer (20 mM Tris HCl, 10 mM EDTA, 0.16% saponin, 1.6% triton X, 10X SYBR Green I supplied as 10,000X […] by Invitrogen) was added to each well. The plates were mixed for 25 sec with gentle shaking and incubated overnight at room temperature in the dark. The following morning, fluorescence intensity at 485(14) nm excitation and 535(25) nm emission wavelengths was measured on an EnVision (Perkin Elmer) plate reader. Plate reads were normalized relative to the control inhibitor (0.29 uM artemisinin) and vehicle (DMSO) wells present on each plate and then corrected by an algorithm using vehicle-only control plates at the beginning and end of the compound plate stack.

Row | SMILES | growth, % of control
1 | CCCCCCNC(=O)n1cc(F)c(=O)[nH]c1=O | 71.2%
2 | Cn1c(=O)c2c(ncn2CC(O)CO)n(C)c1=O (stereo not given) | 56.5%
3 | CCc1c2c(nc3ccc(OC(=O)N4CCC(N5CCCCC5)CC4)cc13)-c1cc3c(c(=O)n1C2)COC(=O)[C@]3(O)CC | 71.1%
4 | CC1CC2C3CCC4=CC(=O)C=C[C@]4(C)[C@@]3(F)[C@@H](O)C[C@]2(C)[C@@]1(O)C(=O)CO (stereo not given in full) | 102%
5 | COc1ccc2c(c1)c(CC(=O)OCC(=O)O)c(C)n2C(=O)c1ccc(Cl)cc1 | 80.2%
6 | O=C(O)c1ccc(-n2nc(-c3ccccc3O)nc2-c2ccccc2O)cc1 | 94.6%
7 | Cc1oc(=O)oc1CN1CCN(c2cc3c(cc2F)c(=O)c(C(=O)O)c2n3C(C)S2)CC1 (stereo not given) | 24.3%
8 | Cc1ncc([N+](=O)[O-])n1CCO | 85.1%
9 | N[C@@H](Cc1ccc(O)c(O)c1)C(=O)O | 84%
10 | CCOCC(O)COc1ccc(NC(=O)CC[S+](C)C)cc1 (stereo not given) | 99.4%
11 | Oc1c(Cl)cc(Cl)c2cccnc12 | 347%
12 | Cc1cccc(N(C)C(=S)Oc2ccc3ccccc3c2)c1 | 50.4%
13 | CCCCc1oc2ccc(NS(C)(=O)=O)cc2c1C(=O)c1ccc(OCCCN(CCCC)CCCC)cc1 | 7.93%
14 | Nc1nc(N)c2nc(CNc3ccc(C(=O)NC(CCC(=O)O)C(=O)O)cc3)cnc2n1 (stereo not given) | 23.4%
15 | CCc1cc(C(N)=S)ccn1 | 2.68%
16 | CCn1cc(C(=O)O)c(=O)c2cc(F)c(N3CCN(C)CC3)cc21 | 370%
17 | CCC(C)(C)c1ccc(CC(C)CN2C[C@@H](C)O[C@@H](C)C2)cc1 (stereo not given in full) | 26.4%
18 | COCCCOc1cc(C[C@@H](C[C@H](N)[C@@H](O)C[C@H](C(=O)NCC(C)(C)C(N)=O)C(C)C)C(C)C)ccc1OC | 86.2%
19 | Cc1ccc(S(=O)(=O)N[C@@H](Cc2ccccc2)C(=O)CCl)cc1 | 84.3%
20 | COc1ccc(C(=O)CC(=O)c2ccc(C(C)(C)C)cc2)cc1 | 2.68%

Row | SMILES | growth, % of control
21 | O=S(=O)(O)CCS | 66.6%
22 | NC(=O)c1cccnc1 | 105%
23 | COc1ccccc1OCC(O)COC(N)=O (stereo not given) | 111%
24 | CC(=O)[C@H]1CC[C@H]2[C@@H]3CC=C4C[C@@H](O)CC[C@]4(C)[C@H]3CC[C@]12C | 65.7%
25 | Nc1nc(=S)c2[nH]cnc2[nH]1 | 216%
26 | CCCCS(=N)(=O)CCC(N)C(=O)O (stereo not given) | 102%
27 | O=C(O)C1CCCN(CCC=C(c2ccccc2)c2ccccc2)C1 (stereo not given) | 101%
28 | CCn1cc(C(=O)O)c(=O)c2cc(F)c(N3CCNCC3)nc21 | 56.4%
29 | CNC(=O)c1cc(Oc2ccc(NC(=O)Nc3ccc(Cl)c(C(F)(F)F)c3)cc2)ccn1 | 12.2%
30 | COc1ncnc(NS(=O)(=O)c2ccc(N)cc2)c1OC | 747%
31 | NC(=O)c1ccc2[nH]ccc2c1 | 57.5%
32 | CC(N)C12CC3CC(CC(C3)C1)C2 (stereo not given) | 96.9%
33 | CCN(CC)CC#CCOC(=O)C(O)(c1ccccc1)C1CCCCC1 (stereo not given) | 11.2%
34 | CC(=O)Oc1ccccc1C(=O)Nc1ncc([N+](=O)[O-])s1 | 4.58% [at 57.5 µM]
35 | C1CCC(C(CC2CCCCN2)C2CCCCC2)CC1 (stereo not given) | 1.94%
36 | C[C@@H](NCCCc1cccc(C(F)(F)F)c1)c1cccc2ccccc12 | 4.3%
37 | Cc1onc(-c2ccccc2Cl)c1C(=O)N[C@@H]1C(=O)N2[C@@H]1SC(C)(C)[C@@H]2C(=O)O | 108%
38 | CN1CCN(c2c(F)cc3c(=O)c(C(=O)O)cn(CCF)c3c2F)CC1 | 99%
39 | CN1CCCC(n2nc(Cc3ccc(Cl)cc3)c3ccccc3c2=O)CC1 (stereo not given) | 2.79%
40 | COC(=O)Nc1nc2ccc(C(=O)c3ccccc3)cc2[nH]1 | 84.4%
